The nature of test [1]: stimulators of nuclear beta-catenin in C2C12, primary screen, imaging, WNT3A-conditioned medium, mouse C2C12, NPC library (AID 1117326; in the data active = nuclear beta-catenin stimulation mostly above about 4.2%, no sharp cut-off; inactive = mostly below about 10%). The following applies: stronger effect = higher value.
A short description of test [2]: stimulators of insulin release from INS-1E, primary screen, cell-based, 5 mM glucose, NPC library (AID 1117329;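 active = compound raises insulin release from rat beta cells at 5 mM glucose, no numeric limit stated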). The following applies: rat INS-1E insulin secretion, at 10 µM, stronger effect = higher value.
The nature of test [3]: growth inhibition of GSK3B-pretreated HCT116 cells – cell-based, CellTiter-Glo, 0.2 to 20 µM (AID 1117336;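 active = compounds lowering colon cancer cell viability after pretreatment blocking the GSK3B kinase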). The following applies: HCT116 viability after GSK3B inhibitor, at 20 µM, stronger effect = higher value.
A short description of test [4]: inhibition of endothelial tube formation, primary screen, imaging, VEGF stimulated, CD31 staining, tube area, NPC library (AID 1117340;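 active = compound that reduces growth-factor-driven endothelial tube area in a mixed cell culture, no cutoff stated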). The following applies: VEGF-stimulated ADSC/ECFC co-culture, at 10 µM, stronger effect = higher value.
Test [5] can be described thus: glucagon-like peptide 1 release enhancers, primary assay, NCI-H716 cell line, NPC library (AID 1117341;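 active = compound raises GLP1 secretion from the human gut endocrine cells, with no numeric limit stated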). The conditions noted are these: NCI-H716 cells, at 10 µM, stronger effect = higher value.
The nature of test [6]: HCT116 colon cancer cell growth inhibition, primary screen, CellTiter-Glo luminescence, NPC library (AID 1117342;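 active = compounds that lower survival of HCT116 colon cancer cells in the luminescence readout, no numeric limit stated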). The conditions noted are these: at 20 µM (top of the series).
Test [7] is described as follows: CellTiter-Glo luminescent readout of SW480 viability loss, NPC library primary (AID 1117343;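 active = compounds that lower viability of the colon cancer cells in the luminescence readout, with no numeric limit stated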). The following applies: CellTiter-Glo luminescence; at 20 µM (top of the series). For orientation: In ATP-based viability assays light output follows the ATP content of the culture.
Test [8] is described as follows: decreased DLD-1 cellular survival, CellTiter-Glo luminescent readout, NPC compound collection, primary HTS (AID 1117346;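 active = compounds that lower survival of DLD-1 colon cancer cells in the luminescence readout, no cutoff given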). The following applies: DLD-1 viability, CellTiter-Glo luminescence; at 20 µM (top of the series).
Test [9] concerns the target 6-phosphogluconate dehydrogenase, decarboxylating (Homo sapiens) (UniProt P52209). The test can be described thus: 6PGD enzyme inhibitors, primary screen, biochemical, human, recombinant enzyme, NADPH absorbance (AID 1159550;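 active = at least 20% inhibition of 6-phosphogluconate dehydrogenase activity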). The conditions noted are these: recombinant 6PGD, NADPH absorbance 341 nm; at 10 µM; stronger effect = higher value.
A short description of test [10]: sensitizers of A549 cells to miR-34 induction, primary screen, imaging, A549 dox-inducible miR-34, nuclei and caspase counts (AID 1347080;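 active = compounds whose cell count with miR-34 switched on is under 0.7 times the count with it off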). The conditions noted are these: A549 miR-34 inducible, Hoechst nuclei count, 48 h.
A short description of test [11]: survival rescue of mitochondrial mutant cells in low glucose, primary screen, MELAS cybrids, Rieske KO mouse fibroblasts, CellTiter-Glo (AID 1508586;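 active = mean z-score across replicates of 1.96 or higher in either the MELAS or the Rieske mutant cell line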;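 note: z relative to plate mean and SD of compound and empty wells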).
Test [12] addresses NAD(+) hydrolase SARM1 (Homo sapiens) (UniProt Q6SZW1). The test can be described thus: SARM1 TIR NADase inhibitors, cell lysate, NAD-Glo luminescence (AID 1508614;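 active = compound whose remaining NAD level is above about 45 nM, limit read from the data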;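 note: higher remaining NAD means stronger inhibition of SARM1 NADase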). The following applies: SAM-TIR HEK293T lysate NADase, at 1 µM, stronger effect = higher value.
Test [13] has as its target Mitogen-activated protein kinase 7 (Homo sapiens) (UniProt Q13164). The test can be described thus: ERK5 transactivation activators in reporter cells, primary screen, cell-based, HTS (AID 1508626;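 active = luciferase signal above three times the same-plate solvent-only control wells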;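 note: luciferase driven by Gal4-ERK5 fusion binding five Gal4 sites before minimal TATA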). The following applies: HeLa Gal4-ERK5 transactivation, 18 h, at 5 µM, stronger effect = higher value.
The next test concerns F380Y. The test can be described thus: modulators of BK channel variants, profiling panel, selectivity assay, cell-based, U2OS BacMam, thallium flux, beta subunits (AID 1259406).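 Note: initial slope of Thallos dye fluorescence rise after thallium is added; log ratio against the mean of 0.3% DMSO vehicle wells on the same plate.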 The following applies: at 30 µM.
The next test deals with F380Y/beta2Delta. The description is as above. The following applies: at 30 µM.
In test [14] the target is Calcium-activated potassium channel subunit alpha-1 (Homo sapiens) + Leucine-rich repeat-containing protein 26 (Homo sapiens) (UniProt Q12791+Q2I0M4). The description is as above. The following applies: F380Y/Slo1WT/gamma1, at 30 µM.
The test system of another test is R275C. Described as above. The following applies: at 30 µM.
For the next test, the system named is R275C/beta1. Described as above. The conditions noted are these: at 30 µM.
The subject of the next test is R275C/beta2Delta. The test is described as above. The conditions noted are these: at 30 µM.
Test [15] in a line: differential killing of epithelial or mesenchymal cells, primary screen, imaging, PC-3E GFP, TEM4-18 mCherry, co-culture (AID 1345086;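 active = compounds killing one labelled cell type while sparing the other, by normalised counts and ratio limits, not self-fluorescent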;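 for all read-outs here: cells exposed to compound for 72 h before imaging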;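 for red/green cell ratio (normalised): normalised mesenchymal count divided by normalised epithelial count so high means epithelial killing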). The conditions noted are these: imaging cell counts, at 1 µM; for red/green cell ratio (normalised): actives lie on both sides, counts scaled to control wells, 1 = unselective.
[16] abbreviates: stronger effect = lower value, cell number ratio, induced over uninduced.
Setting [17] is: measured here: relative caspase fold change +Dox/-Dox.
Setting [18] is: measured here: total cells with miR-34 induction, stronger effect = lower value.
Setting [19] is: measured here: total cells without miR-34 induction.
The mark [20] stands for this setting: MELAS cybrid survival, CellTiter-Glo 48 h, stronger effect = higher value.
The mark [21] stands for this setting: Rieske KO mouse fibroblast survival, CellTiter-Glo 72 h.
[22] abbreviates: measured here: epithelial PC-3E GFP cell survival.
[23] abbreviates: measured here: mesenchymal TEM4-18 mCherry cell survival.

Structures are written as SMILES. Several values for one entry are separate records, joined by “and”; a condition that tells them apart may be missing. Identical values can stand only once. Activity calls are given as the source filed them.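 Rule for the calls, unless noted: active = thallium flux through the channel raised or lowered by more than 3 SD from vehicle-only wells, actives on both sides; inactive = the rest.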

Chain of Mitogen-activated protein kinase 7 (Homo sapiens) (Q13164 whole entry, looked up, the tested form may be a part): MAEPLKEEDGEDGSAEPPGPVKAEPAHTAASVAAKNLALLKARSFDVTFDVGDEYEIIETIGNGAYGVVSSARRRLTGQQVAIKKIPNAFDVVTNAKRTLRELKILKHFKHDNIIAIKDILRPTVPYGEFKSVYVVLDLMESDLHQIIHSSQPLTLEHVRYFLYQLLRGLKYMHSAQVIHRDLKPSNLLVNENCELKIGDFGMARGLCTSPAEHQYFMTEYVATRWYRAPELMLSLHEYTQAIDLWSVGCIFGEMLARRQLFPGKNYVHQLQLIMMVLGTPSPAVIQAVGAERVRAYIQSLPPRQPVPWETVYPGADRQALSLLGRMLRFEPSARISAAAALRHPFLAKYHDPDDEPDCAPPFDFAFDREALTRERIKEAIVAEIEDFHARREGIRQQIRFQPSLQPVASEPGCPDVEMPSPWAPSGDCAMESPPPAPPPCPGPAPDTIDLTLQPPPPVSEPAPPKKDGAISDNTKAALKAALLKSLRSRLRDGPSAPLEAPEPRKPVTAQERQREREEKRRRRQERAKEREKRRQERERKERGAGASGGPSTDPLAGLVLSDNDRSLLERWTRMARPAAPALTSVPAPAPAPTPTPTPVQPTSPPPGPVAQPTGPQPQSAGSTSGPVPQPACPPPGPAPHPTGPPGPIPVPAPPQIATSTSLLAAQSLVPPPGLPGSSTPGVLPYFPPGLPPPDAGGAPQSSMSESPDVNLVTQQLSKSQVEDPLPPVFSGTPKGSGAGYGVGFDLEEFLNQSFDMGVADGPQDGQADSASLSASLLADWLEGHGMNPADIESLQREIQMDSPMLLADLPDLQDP
Chain of NAD(+) hydrolase SARM1 (Homo sapiens) (Q6SZW1 whole entry, looked up, the tested form may be a part): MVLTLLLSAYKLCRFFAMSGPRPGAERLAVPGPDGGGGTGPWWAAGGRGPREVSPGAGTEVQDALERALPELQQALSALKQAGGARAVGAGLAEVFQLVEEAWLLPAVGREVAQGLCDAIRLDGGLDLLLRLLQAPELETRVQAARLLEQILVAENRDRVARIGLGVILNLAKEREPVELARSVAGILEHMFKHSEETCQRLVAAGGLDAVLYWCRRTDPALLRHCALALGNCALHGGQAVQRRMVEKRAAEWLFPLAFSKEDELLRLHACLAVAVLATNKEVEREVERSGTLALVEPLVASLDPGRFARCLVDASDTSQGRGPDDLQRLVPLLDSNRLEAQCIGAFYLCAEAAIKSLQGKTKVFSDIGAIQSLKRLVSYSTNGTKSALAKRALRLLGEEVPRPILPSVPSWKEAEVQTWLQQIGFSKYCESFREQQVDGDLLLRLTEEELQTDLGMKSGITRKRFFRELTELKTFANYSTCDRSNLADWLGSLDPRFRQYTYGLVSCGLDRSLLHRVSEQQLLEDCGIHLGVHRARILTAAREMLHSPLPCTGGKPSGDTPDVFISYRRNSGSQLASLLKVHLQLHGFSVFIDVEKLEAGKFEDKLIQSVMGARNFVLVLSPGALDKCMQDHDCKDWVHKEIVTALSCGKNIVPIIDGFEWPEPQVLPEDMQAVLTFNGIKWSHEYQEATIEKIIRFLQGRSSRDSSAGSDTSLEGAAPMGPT
Chain of Calcium-activated potassium channel subunit alpha-1 (Homo sapiens) + Leucine-rich repeat-containing protein 26 (Homo sapiens) (Q2I0M4 whole entry, looked up, one chain of several): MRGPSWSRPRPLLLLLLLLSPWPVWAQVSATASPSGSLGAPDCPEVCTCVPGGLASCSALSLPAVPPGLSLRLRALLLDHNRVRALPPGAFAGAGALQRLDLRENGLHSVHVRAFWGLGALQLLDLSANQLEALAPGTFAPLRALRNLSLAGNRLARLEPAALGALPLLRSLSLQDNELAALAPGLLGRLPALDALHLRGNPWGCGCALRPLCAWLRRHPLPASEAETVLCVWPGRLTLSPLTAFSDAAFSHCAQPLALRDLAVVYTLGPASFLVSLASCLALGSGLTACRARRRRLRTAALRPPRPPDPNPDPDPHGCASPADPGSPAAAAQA
Chain of 6-phosphogluconate dehydrogenase, decarboxylating (Homo sapiens) (P52209 whole entry, looked up): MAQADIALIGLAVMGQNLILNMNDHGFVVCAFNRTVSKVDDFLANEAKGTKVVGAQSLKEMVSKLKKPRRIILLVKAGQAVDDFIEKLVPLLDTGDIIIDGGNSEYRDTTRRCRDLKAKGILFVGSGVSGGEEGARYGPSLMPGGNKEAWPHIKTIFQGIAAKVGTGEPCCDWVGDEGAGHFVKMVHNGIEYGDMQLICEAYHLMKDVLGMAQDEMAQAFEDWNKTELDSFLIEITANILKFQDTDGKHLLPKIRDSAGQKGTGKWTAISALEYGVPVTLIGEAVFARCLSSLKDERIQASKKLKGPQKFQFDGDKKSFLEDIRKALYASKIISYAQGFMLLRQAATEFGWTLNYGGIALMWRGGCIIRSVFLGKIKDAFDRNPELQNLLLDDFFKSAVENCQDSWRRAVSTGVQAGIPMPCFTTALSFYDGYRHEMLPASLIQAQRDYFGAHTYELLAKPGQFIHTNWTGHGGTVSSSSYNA

On to `COc1cc([C@@H]2c3cc4c(cc3[C@H](O)[C@H]3COC(=O)[C@H]23)OCO4)cc(OC)c1OC`, for which the nuclear beta-catenin stimulation in test [1] (at 10 µM) was 81% (active); in test [1] (stimulation, at 2 µM) it was 77%. Besides, in test [2], the insulin secretion stimulation was 1.25% (inactive). Moreover, the viability decrease in test [3] is 102% (active). The tube area decrease in test [4] was 109% (active). Moreover, the GLP1 secretion stimulation in test [5] is 2% (inactive). Further, in [6], the inhibition of viability was 73.1% (active). Moreover, the results for the viability decrease (inhibition) in test [7] and in test [8] were 49.9% (inactive) and 64% (active), respectively. For the same molecule, in test [9], the inhibition was 10.7% (inactive). For the same molecule, the fold change in [10] (setting [16]) was 1.05 (inactive) and 1.04 (inactive) and 0.981 (inactive); in [10] (setting [17]) it was 0.525 and 0.993 and 1.97. In addition, the cell count in test [10] (setting [18]) is 2300 and 1910 and 1870; in test [10] (setting [19]) it was 2200 and 1830 and 1900. The z-score in test [11] (setting [20]) was -2.59 (inactive); in [11] (setting [21]), 1.94. In addition, the remaining NAD in [12] was 10 nM (inactive). For the same molecule, in test [13], the luciferase signal was 92 AU (inactive). Further, the log fold change Tl+ flux was 0.0196 (inactive) with F380Y; 0.00366 (inactive) in the test with F380Y/beta2Delta; 0.0135 (inactive) in test [14]; -0.0185 (inactive) with R275C; 0.0124 (inactive) in the test on R275C/beta1; 0.0291 (inactive) in the test with R275C/beta2Delta.
For `Cc1cccc(Nc2ccccc2C(=O)O)c1C`, the nuclear beta-catenin stimulation in test [1] (at 10 µM) is 0.8% (inactive); in [1] (stimulation, at 2 µM), 0.4%. Moreover, the insulin secretion stimulation in test [2] was -1.6% (inactive). The viability decrease in test [3] is -0.3% (inactive). In [4], the tube area decrease was 18% (inactive). The GLP1 secretion stimulation in [5] was -0.1% (inactive). Further, the inhibition of viability in [6] is -21% (inactive). Further, the viability decrease (inhibition) in [7] was 29.6% (inactive); in test [8], 2.25% (inactive). For the same molecule, the inhibition in test [9] was 17.3% (inactive). The red/green cell ratio (normalised) in test [15] was 0.92 (inactive). Besides, the values for the normalised cell number in test [15] (setting [22]) and in test [15] (setting [23]) were 1.18 and 1.08, respectively. Also, the z-score in test [11] (setting [20]) is -0.21 (inactive) and 0.386 (inactive) and -0.378 (inactive); in test [11] (setting [21]), -0.308 and -0.333 and -1.12. Besides, in test [12], the remaining NAD is 10 nM (inactive). The luciferase signal in test [13] was 232 AU (inactive). Also, the log fold change Tl+ flux in the test with F380Y was 0.0635 (inactive); with F380Y/beta2Delta it was 0.111 (active); in test [14], 0.101 (active); with R275C, 0.009 (inactive); in the test with R275C/beta1 it was 0.182 (active); in the test with R275C/beta2Delta, 0.117 (active).
For `C[C@H](CCC(=O)O)[C@H]1CC[C@H]2[C@@H]3C(=O)C[C@@H]4CC(=O)CC[C@]4(C)[C@H]3CC(=O)[C@]12C`, the nuclear beta-catenin stimulation in test [1] (at 10 µM) is -0.3% (inactive); in test [1] (stimulation, at 2 µM), 0%. Moreover, in [2], the insulin secretion stimulation is 1.3% (inactive). In addition, the viability decrease in test [3] was -1% (inactive). For the same molecule, the tube area decrease in test [4] was 15.1% (inactive). Moreover, the GLP1 secretion stimulation in [5] is 0.2% (inactive). Besides, the inhibition of viability in [6] was -5.2% (inactive). The viability decrease (inhibition) in test [7] is 5.6% (inactive); in test [8] it was -16% (inactive). Further, the inhibition in [9] was -0.558% (inactive) and -4.79% (inactive). For the same molecule, the figures for the fold change in [10] (setting [16]) and in [10] (setting [17]) were 0.903 (inactive) and 1.51, respectively. Moreover, the cell count in [10] (setting [18]) is 9210; in test [10] (setting [19]), 10200. Also, the z-score is 1.02 (inactive) in [11] (setting [20]) and 0.185 in test [11] (setting [21]). For the same molecule, the remaining NAD in test [12] is 10 nM (inactive). For the same molecule, in test [13], the luciferase signal is 100 AU (inactive) and 64 AU (inactive). Also, the log fold change Tl+ flux was -0.0147 (inactive) in the test on F380Y; 0.00244 (inactive) with F380Y/beta2Delta; -0.0617 (inactive) in [14]; -0.000869 (inactive) in the test on R275C; -0.0193 (inactive) in the test with R275C/beta1; -0.00319 (inactive) in the test with R275C/beta2Delta.
With `CCCN(CCC)S(=O)(=O)c1ccc(C(=O)O)cc1`, the nuclear beta-catenin stimulation in test [1] (at 10 µM) was -1.3% (inactive); in [1] (stimulation, at 2 µM), -0.2%. Besides, the insulin secretion stimulation in test [2] is 0.5% (inactive). In addition, the viability decrease in test [3] is -23.6% (inactive). Moreover, the tube area decrease in test [4] is -14.2% (inactive). Also, in test [5], the GLP1 secretion stimulation is -0.7% (inactive). For the same molecule, in test [6], the inhibition of viability was 12.4% (inactive). Besides, the figures for the viability decrease (inhibition) in test [7] and in test [8] were 14.9% (inactive) and -10.5% (inactive), respectively. Also, in test [9], the inhibition was 0.15% (inactive). Further, in [15], the red/green cell ratio (normalised) is 1.43 (inactive). In addition, the results for the normalised cell number in [15] (setting [22]) and in test [15] (setting [23]) were 0.78 and 1.12, respectively. Moreover, the z-score was -0.112 (inactive) and 0.174 (inactive) in test [11] (setting [20]); -0.203 and 0.258 in [11] (setting [21]). Besides, the remaining NAD in test [12] is 10 nM (inactive). Moreover, the luciferase signal in [13] was 80 AU (inactive). Moreover, the log fold change Tl+ flux with F380Y is -0.012 (inactive); with F380Y/beta2Delta it was -0.000486 (inactive); in test [14] it was 0.021 (inactive); in the test on R275C it was -0.00526 (inactive); in the test on R275C/beta1, -0.0021 (inactive); in the test with R275C/beta2Delta it was -0.000317 (inactive).

In general, inhibition refers to the change of the read-out against control, counted positive when it falls.

Values taken from PubChem BioAssay.
